# According to PubChem BioAssay (NCI):
# About 83,000 compounds went through this panel and 20% of them were active in at least one assay; those are over-represented in the sample as a whole.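 Treatment: one concentration, 48 hours, 96-well format. Scoring: percent growth, with anything below 10 considered active.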 Values without a mark were called inactive. The source made the active and inactive calls.
# Test system: HL-60(TB) leukemia
# Assay: NCI-60 one-dose screen, 48 h (100 = growth as untreated, 0 = no growth, -100 = all killed)
# Details: 10 µM unless noted
row,Compound,growth
1,NC(=S)N/N=C/c1cc(-c2cccc(N)c2)ccn1,-12% (active)
2,c1ccc(Cn2cnc3ccc(-c4nc(-c5ccc6c(c5)ncn6C5CCCCC5)cn5ccnc45)cc32)cc1,-20.8% (active)
3,Cn1c(C#N)ccc1-c1ccc(F)c(NC(=O)c2ccc(F)cc2)c1,60%
4,C/C=C/C/C=C/[C@H](C)C[C@H](O)[C@@H]1C[C@@H]2O[C@H]2/C=C/[C@H](O)[C@@H](O)/C=C/C[C@H](C)CC(=O)O1,76.6%
5,CC(C)(C)[Si](C)(C)OC1[C@@H](O[Si](C)(C)C(C)(C)C)[C@@H](CNC(=O)NC(=O)CCl)O[C@H]1n1cnc2c(NC(=O)Nc3ccccc3)ncnc21 (stereo not given in full),-73.1% (active)
6,COc1ccc(-c2nc3ccccn3c2/C=C/C(=O)c2cc(OC)c(OC)c(OC)c2)cc1OC,9.67% (active)
7,CC(=O)OCCC/C(=C/c1cc2ccccc2c2ccccc12)[N+](=O)[O-],-52.1% (active)
8,N=C(N)c1ccc(-c2ccc(-c3ccc(F)cc3)s2)nc1,-28% (active)
9,CCCN1C(=O)N(CCC)C2C1NN=c1s/c(=C3\C(=O)N(C(C)C)c4ccccc43)c(=O)n12 (stereo not given),0.788% (active)
10,COc1cc2cc(c1Cl)N(C)C(=O)C[C@H](OC(=O)[C@H](C)N(C)C(C)=O)[C@]1(C)O[C@H]1[C@H](C)[C@@H]1C[C@@](O)(NC(=O)O1)[C@H](OC)C=C/C=C(\C)C2,-25.6% (active)
11,Cn1ccnc1C(=O)/C=C/c1ccc(C(=O)Nc2ccc(F)cc2)cc1,-6.9% (active)
12,O=C(Nc1ccc(Cl)cc1Cl)Nc1ccc(-c2cccnc2)cc1N1CCC(CO)CC1,6.31% (active)
13,COc1cc(CCc2cc(NC(=O)c3ccc(N4C[C@@H](C)N[C@@H](C)C4)cc3)n[nH]2)cc(OC)c1,12.5%
14,c1cncc(CNc2ccccc2-c2nnc(Nc3ccc4c(c3)OCO4)o2)c1,-22.5% (active)
15,CC(O)(CO)c1ccccc1 (stereo not given),116%
16,C#CCNC(=O)[C@]1(C)CC[C@]2(C)CC[C@@H]3C(=CC[C@H]4[C@@]3(C)CC[C@H]3C(C)(C)C(=O)CC[C@]43C)[C@@H]2C1,56.2%
17,COc1ncc(-c2ccc3ncnc(Nc4cccc(Cl)c4)c3c2)cc1NS(=O)(=O)CCN1CCOCC1,23.9%
18,O=C(COc1cccc(/C=C2\Oc3ccc4ccccc4c3C2=O)c1)c1ccc(Cl)cc1,107%
19,CCCNC(=O)c1ccc(S(N)(=O)=O)cc1,133%
20,Cc1nnc(-c2ccc3c(c2)nc(/C=C/c2ccccc2)n3C2CCCCC2)o1,65.3%

row,Compound,growth
1,N=C(N)c1ccc(-c2ccc(-c3ccc4ccccc4c3)s2)cc1,86.7%
2,NC1=C(C/C(N)=N\O)C(c2ccccc2Cl)c2c(ccc3ccccc23)O1 (stereo not given),84.9%
3,COc1ccc2nc(C)cc(Sc3nc4ccccc4s3)c2c1,6.64% (active)
4,CC(=O)C(C(C)=O)C(c1ccccc1)C(C(C)=O)C(C)=O,98.5%
5,Clc1ccc(-c2cn3ccsc3n2)c(Cl)c1Cl,85.7%
6,C=C1CC[C@@H]2[C@](C)(COC(C)=O)[C@H](OC(C)=O)CC[C@@]2(C)[C@@H]1CC(NCc1ccc(F)cc1)C1=CCOC1=O (stereo not given in full),-9.52% (active)
7,Cc1c(Cl)cccc1NC(=O)c1sc2nc3c(cc2c1N)CCCCCC3,-15.9% (active)
8,O=C(CCc1nnc2sc(/C=C\c3ccccc3)nn12)c1nc2ccccc2[nH]1,99.8%
9,COc1cc(Cl)cc(-c2nn(-c3cccc(NC(=O)c4cc(C(F)(F)F)cc(C(F)(F)F)c4)c3)cc2-c2ccncc2)c1,84.3%
10,COc1cc(-c2cc(/C=C/C(=O)c3ccc(N)cc3)[nH]n2)cc(OC)c1OC,13.2%
11,c1ccc([P+](CCC[P+](c2ccccc2)(c2ccccc2)c2ccccc2)(c2ccccc2)c2ccccc2)cc1,30.5%
12,CCOC(=O)c1cc2c(n1Cc1cc(OC)c(OC)c(OC)c1)-c1nc(N)sc1CCC2,13.2%
13,CCN1C(=O)N(CC)C2C1NN=c1s/c(=C3\C(=O)N(C)c4ccccc43)c(=O)n12 (stereo not given),-13% (active)
14,CC(C)c1ccc(C(=O)OC(=O)c2ccc(C(C)C)cc2)cc1,51.3%
15,Nc1ccc(/C=N/Nc2ccnc3c(O)cccc23)c2cccnc12,17.9%
16,COC(=O)[C@H](CCCCNC(=O)OCc1ccccc1)NC(=O)[C@@H](NC(=O)Nc1cc(C(F)(F)F)cc(C(F)(F)F)c1)C(C)C,-9.21% [100 µM] (active)
17,COc1ccc(/C=C/C(=O)c2ccc(NC(=O)c3cc4cc5ccccc5nc4s3)cc2)cc1OC,92.5%
18,COC(=O)[C@]12CC[C@@H](C)[C@H](C)[C@@H]1C1=CC[C@@H]3[C@@]4(C)C(c5ncon5)=C[C@@](C)(CO)C4=CC[C@@]3(C)[C@]1(C)CC2,-33.9% (active)
19,Nc1ccc2cc(Br)c3ccccc3c2c1,45.6%
20,CCn1cc(C2NC(=O)c3ccccc3N2)c2cccc(C)c21 (stereo not given),-56.2% (active)
